Measured values reported in PubChem BioAssay AID504545 (Broad Institute, 2011).
Entries with a potency or affinity are not part of this list. Records with an inconclusive call do not appear. The source made the active and inactive calls. No rule for the calls is given here.

Molecular target: Cyclin-dependent kinase 5 activator 1 (Homo sapiens) + Cyclin-dependent kinase 5 (Homo sapiens) (UniProt Q15078+Q00535)
Assay: CDK5/p35 kinase inhibitors, dose response, biochemical, cherry-picked samples, set 2 (AID 504545)
Settings: biochemical plate reader; series mostly up to 30 µM

Chain of Cyclin-dependent kinase 5 activator 1 (Homo sapiens) + Cyclin-dependent kinase 5 (Homo sapiens) (Q00535 whole entry, looked up): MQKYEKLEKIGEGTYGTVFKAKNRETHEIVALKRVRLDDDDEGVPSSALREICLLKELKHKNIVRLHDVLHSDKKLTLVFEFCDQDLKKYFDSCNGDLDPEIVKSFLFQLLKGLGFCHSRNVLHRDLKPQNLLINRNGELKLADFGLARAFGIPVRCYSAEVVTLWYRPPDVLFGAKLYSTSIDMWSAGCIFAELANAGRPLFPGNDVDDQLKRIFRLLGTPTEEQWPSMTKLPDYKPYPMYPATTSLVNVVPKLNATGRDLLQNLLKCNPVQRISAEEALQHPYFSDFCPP
Chain of Cyclin-dependent kinase 5 activator 1 (Homo sapiens) + Cyclin-dependent kinase 5 (Homo sapiens) (Q15078 whole entry, looked up): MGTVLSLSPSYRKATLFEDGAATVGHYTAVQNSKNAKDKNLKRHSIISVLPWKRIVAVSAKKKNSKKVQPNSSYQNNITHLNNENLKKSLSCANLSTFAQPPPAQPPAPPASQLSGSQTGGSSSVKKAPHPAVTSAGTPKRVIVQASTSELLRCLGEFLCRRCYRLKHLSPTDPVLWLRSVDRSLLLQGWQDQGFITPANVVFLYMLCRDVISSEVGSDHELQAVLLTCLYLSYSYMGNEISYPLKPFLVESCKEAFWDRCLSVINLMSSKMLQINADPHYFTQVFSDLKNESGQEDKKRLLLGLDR

outcome, inactive:
CC(C)n1cnc2c(N(C)c3cccc(Cl)c3)nc(N(CCO)CCO)nc21
O=C(c1ccc2c(c1)OCCO2)N1CCN(c2ccccn2)CC1
Oc1cccc(C=NNc2ccccn2)c1
Cc1nc(Nc2ccccc2)sc1C(=O)c1ccccc1
O=C(NNC(=O)c1ccccn1)c1ccc(OC(F)F)cc1
COc1ccc(Nc2nc(N)c(C(=O)c3ccc(F)cc3)s2)cc1
COc1ccc2nc(C(F)(F)C(F)(F)F)c(C#N)c(N)c2c1
NC(=S)N/N=C/c1c(O)c(Br)cc2oc3c(c12)CCCC3
O=C(O)c1ccc(/C=N/Nc2ncc(C(F)(F)F)cc2Cl)cc1
